KLF5 inhibitor = KLF5 expression inhibitors, primary screen, DLD-1 cells, luminescence; DLD-1 KLF5 promoter-luciferase reporter; inhibition, % at 5 µM; 290,000 tested, 0.23% active; AID 1700, 2009;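 active = inhibition above a per-plate limit of that plate's mean compound inhibition plus 3 SD, cut at about 60% in these data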;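 note: 0% = DMSO wells and 100% = LY294002 at 200 µM; higher means less KLF5 promoter-driven luciferase light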
697 NFkB inh = inhibitors of PMA/ionomycin-induced NF-kB reporter, 697 cells, primary screen, B-cell NF-kB inhibitor project, cell-based, luminescence, uHTS; 330,000 tested, 0.33% active; 697 B-cell NF-kB luciferase reporter, 16 h; inhibition, % at 4 µM; AID 435022, 2010; in the data active = inhibition above about 35%
aSyn UTR inh = MLPCN primary screen, SNCA 5' untranslated region; alpha-synuclein 5'UTR reporter, inhibitor activity; inhibition, % (tested at 7.5 µM); 300,000 tested, 0.82% active; in the data active = inhibition above about 60%; inconclusive = no clear call, values can overlap the other calls;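 note: H4 neuroglioblastoma cells stably carrying SNCA 5'UTR luciferase fusion; 0% = DMSO wells and 100% = positive control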
Mdm2-MdmX inh = inhibitors of human Mdm2-MdmX association, primary screen, cell-based, luminescence, split luciferase, SaOS-2, uHTS | Protein Mdm4 (Homo sapiens) + E3 ubiquitin-protein ligase Mdm2 (Homo sapiens), … | 330,000 tested, 3% active | SaOS-2 split-luciferase Mdm2/MdmX complementation | inhibition, % at 8 µM;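 active = inhibition of at least 50% at 8 µM in the primary screen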
Target sequence (O15151 whole entry, looked up): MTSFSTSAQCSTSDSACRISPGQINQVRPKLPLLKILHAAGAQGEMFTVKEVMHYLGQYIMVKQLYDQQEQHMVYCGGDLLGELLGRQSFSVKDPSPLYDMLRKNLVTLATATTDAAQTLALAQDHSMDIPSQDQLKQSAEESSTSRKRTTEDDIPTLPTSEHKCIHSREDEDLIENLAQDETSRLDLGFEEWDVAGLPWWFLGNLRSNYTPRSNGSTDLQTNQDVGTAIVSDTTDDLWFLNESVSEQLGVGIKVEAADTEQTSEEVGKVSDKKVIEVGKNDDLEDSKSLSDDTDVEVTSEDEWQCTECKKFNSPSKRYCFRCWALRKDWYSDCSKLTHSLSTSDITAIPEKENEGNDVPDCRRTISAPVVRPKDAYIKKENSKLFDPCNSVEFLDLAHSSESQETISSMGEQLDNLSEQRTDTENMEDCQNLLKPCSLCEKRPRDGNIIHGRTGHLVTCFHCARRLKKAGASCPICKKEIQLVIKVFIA
Target sequence (Q00987 whole entry, looked up): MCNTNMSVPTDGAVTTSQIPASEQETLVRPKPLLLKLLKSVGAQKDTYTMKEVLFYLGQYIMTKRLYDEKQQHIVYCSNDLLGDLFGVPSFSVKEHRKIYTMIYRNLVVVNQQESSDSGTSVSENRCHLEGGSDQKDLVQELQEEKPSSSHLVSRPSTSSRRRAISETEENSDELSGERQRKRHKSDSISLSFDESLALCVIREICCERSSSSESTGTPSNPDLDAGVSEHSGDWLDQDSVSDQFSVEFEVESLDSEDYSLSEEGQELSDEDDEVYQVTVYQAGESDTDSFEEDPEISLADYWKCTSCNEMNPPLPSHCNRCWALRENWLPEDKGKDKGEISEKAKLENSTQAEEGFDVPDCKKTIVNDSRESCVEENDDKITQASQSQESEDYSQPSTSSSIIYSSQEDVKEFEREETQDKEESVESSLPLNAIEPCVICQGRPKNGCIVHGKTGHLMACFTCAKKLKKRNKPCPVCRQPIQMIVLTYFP
Gli-Sufu block = Gli-Sufu pathway antagonists, primary screen, luciferase luminescence, Sufu-KO-LIGHT cells, uHTS | Sufu-KO-LIGHT fibroblasts, Gli luciferase reporter luminescence | inhibition, % at 5 µM | 340,000 tested, 0.74% active | AID 588413, 2011;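 active = inhibition above about 55%, limit read from the data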;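 note: 0% = DMSO-treated cells and 100% = wells with medium but no cells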
Jurkat NFkB inh = inhibitors of induced NF-kB luciferase reporter, primary screen, TCR NF-kB activation inhibitor project, cell-based, luminescence, uHTS; Jurkat, PMA/ionomycin-induced NF-kB luciferase reporter; inhibition, % at 4 µM; 330,000 tested, 0.53% active; in the data active = inhibition above about 50%
697 NFkB conf = PMA/ionomycin-induced NF-kB reporter inhibitors, 697 retest, confirmation, B-cell NF-kB inhibitor project, cell-based, luminescence, single concentration; 2,000 tested, 35% active; shares compounds with 697 NFkB inh; inhibition, % at 4 µM; 697 B-cell NF-kB luciferase, 16 h; AID 449746, 2010; in the data active = inhibition mostly above about 28%, no sharp cut-off; inactive = mostly below about 22%
Mdm2-MdmX conf = Mdm2-MdmX complex disruptors, retested hits, confirmation, luminescence, single concentration; shares compounds with Mdm2-MdmX inh; Mdm2-MdmX binding, luminescent assay; inhibition, % at 8 µM; 10,000 tested, 55% active; AID 489028, 2010; in the data active = inhibition above about 40%
Full FLuc ctr = full-length luciferase signal inhibition, confirmation, counter-screen for Mdm2/MdmX interaction inhibitor project, cell-based, single concentration, SaOS-2 | AID 504607, 2011 | inhibition, % at 8 µM | shares compounds with Mdm2-MdmX inh | SaOS-2 full-length luciferase counterscreen, luminescence | 6,200 tested, 77% active;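 active = mean inhibition at 8 µM reaching about 37%, which flags the compound as non-specific, limit read from the data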;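 note: p53-null SaOS-2 cells with luciferase driven by a doxycycline-inducible promoter; compound on cells about two nights before reading with doxycycline added after day one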
Active calls of the source: *; i = inactive; u = inconclusive; x = no result given. A selection: hits, their analogues and other compounds. The true share with any hit is near 4.1%.

SMILES	KLF5 inhibitor	697 NFkB inh	aSyn UTR inh	Mdm2-MdmX inh	Gli-Sufu block	Jurkat NFkB inh	697 NFkB conf	Mdm2-MdmX conf	Full FLuc ctr
Cn1c(-c2ccccc2)cc2c3no[n+]([O-])c3ccc21	-57	-262	-69	58*	-9	-33	-133	73*	53*
Cn1c(COc2ccccc2O)[n+](C)c2ccccc21	-14	-3	12	-27	-2	-7	x	x	x
O=C(Oc1cccc(/C=N/Nc2nc(Nc3ccccc3)nc(N3CCOCC3)n2)c1)c1ccco1	-43	43*	-22	58*	19	-76	49*	49*	118*
CCOC(=O)/C=C(\C)Sc1cc(=O)oc2ccccc12	-14	36*	-7	55*	-4	-3	28*	34	x
CCc1ccc(C2=CSC3=NCCN23)cc1	-7	-20	12	13	4	-10	x	x	x
CC1(C)CC(NC(=O)c2ccccn2)CC(C)(C)N1O	1	13	0	-54	-6	1	x	x	x
CCCc1c(NC(=O)Nc2ccc(Cl)cc2Cl)cnn1-c1ccccc1	-31	-379	-5	86*	29	-69	-242	75*	43*
CC1CC(C)CN(S(=O)(=O)N2CCC(C(=O)NCCc3ccccc3)CC2)C1 (stereo not given)	-46	-7	14	1	7	3	x	x	x
O=C(O)C1CCC(CNS(=O)(=O)c2ccccc2)CC1 (stereo not given)	-20	14	15	13	-3	3	x	x	x
O=C(Cc1n[nH]c(=O)c2ccccc12)OCc1c(Cl)cccc1Cl	-2	i	-44	57*	-1	-31	i	55*	62*
Cc1ccc2nc(-c3ccc(NC(=O)C(C)N4C(=O)c5ccccc5C4=O)cc3)sc2c1 (stereo not given)	-42	-105	-102	-125	-91	-88	x	x	x
C(=N\Nc1nc(Nc2ccccc2)nc(Nc2ccccc2)n1)/c1cccnc1	7	35*	-23	72*	3	-15	30*	51*	81*
COc1cc(C(=O)Nc2ccc3nc4n(c(=O)c3c2)CCCCC4)cc(OC)c1OC	-26	11	2	48	16	-19	x	x	x
COc1ccc(C(=O)N/N=C(\C)c2cccc(NC(=O)c3ccc(F)cc3)c2)c(OC)c1	-89	-41	-66	21	-4	-32	x	x	x
Cc1cccc(Cn2nc(C(C)(C)C)cc2C(=O)Nc2ccc(F)cc2)c1	22	-299	32	87*	-6	-45	-370	81*	31
COc1ccc(OC)c(C2CC(=O)Nc3cc(OC)c(OC)c(OC)c32)c1 (stereo not given)	-19	35*	6	56*	24	-5	43*	32	x
COc1ccc(COc2cc(-c3cccc(OC)c3)nc3ccc(NC(=O)c4ccccc4)cc23)cc1	-13	40*	-1	21	-3	4	20	x	x
CCn1c(Sc2ccc([N+](=O)[O-])cn2)nnc1-c1ccco1	-26	2	-22	32	21	19	x	x	x
Cc1ccc(N=Nc2ccc3ccccc3c2O)cc1	5	-268	u	20	11	-82	-286	x	x
COC(=O)c1ccc(COc2cc(O)c3c(c2)OC(C)(C)CC3=O)cc1	-18	-26	-22	24	0	-1	x	x	x
Oc1ccc(C[C@@H]2CNCCN2CCC23CC4CC(CC(C4)C2)C3)cc1	x	37*	-50	73*	12	12	-3	24	64*
Cc1oc(-c2ccc(-c3ccccc3)cc2)nc1CN1CCN(CC(=O)N(C)C)CC1	-247	-267	-143	-53	-79	-15	-263	x	x
COc1cc(SC)ccc1C(=O)Nc1ccc(Br)cn1	-97	-321	101*	60*	20	-87	-452	48*	126*
COc1cc(C2C(C#N)=C(N)Oc3cc(N)ccc32)cc(OC)c1OC (stereo not given)	7	39*	x	88*	55*	45	45*	66*	68*
COc1ccc(N=C2SC(C(=O)N3CCN(c4ccccc4)CC3)CC(=O)N2C)cc1 (stereo not given)	-21	-4	5	5	2	26	x	x	x
SMILES	KLF5 inhibitor	697 NFkB inh	aSyn UTR inh	Mdm2-MdmX inh	Gli-Sufu block	Jurkat NFkB inh	697 NFkB conf	Mdm2-MdmX conf	Full FLuc ctr
CC(=O)Nc1ccc(-c2ccc3nnc(C)n3n2)cc1	-6	-7	-16	3	31	0	x	x	x
Cc1ccc(CC(=O)Nc2nc3c(s2)CCCC3)cc1	23	i	-9	87*	-8	-77	-483	79*	37*
CC(=O)Nc1sc(NC(=O)c2ccc(C)cc2)nc1-c1cccs1	6	36*	-54	42	16	-8	13	x	x
Cc1sc2ncnc(N3CCC(C(=O)Nc4nc(-c5ccc(F)cc5)cs4)CC3)c2c1C	x	-282	35	94*	6	8	-45	90*	60*
CN(O)/C=N/C(=S)Nc1ccc(Cl)cc1Cl	-23	-23	-34	2	-6	0	x	x	x
O=C(CCS(=O)(=O)Cc1cccc(Cl)c1)NCCc1ccccc1	-16	1	-10	14	-1	-1	x	x	x
O=C(CCSC1=NCCCN1)c1ccc(F)cc1	x	x	x	x	7	x	x	x	x
CCc1nc(N=Nc2c(O)[nH]c3ccccc23)c2c3c(sc2n1)CCC3	-26	37*	43	87*	x	2	7	13	x

Assay outcomes deposited in PubChem BioAssay by several laboratories.
